Source: ChEMBL document CHEMBL1157539, “Thousands of chemical starting points for antimalarial lead identification” (Nature, 2010)

What follows are compounds tested on Plasmodium falciparum (assay: GSK_TCMDC: Inhibition of Plasmodium falciparum Dd2 in whole red blood cells, using parasite LDH activity as an index of growth. Test compounds present at 2uM).
Assay type: functional
With `O=c1cc(NCCCNCc2cc(Br)ccc2F)[nH]c2ccccc12` the Inhibition was 14%. With `Cc1cc2nc(-c3ccc(C(=O)NC4CCN(Cc5ccccc5)CC4)cc3)[nH]c2cc1C` the Inhibition was 99%. `COc1ccc(-c2ccc(CNC(=O)c3ccc(Cl)cc3)c(F)c2)cc1CN1CCCN(C)CC1.O=C(O)C(F)(F)F` gave an Inhibition of 48%. `COc1ccc(CCN(C)CCOc2ccc(NC(=O)c3cccc4cc5ccccc5nc34)cc2)cc1OC` was tested, and the Inhibition was 99%. `CN1CCN(c2ccnc3ccc(NC(=O)Nc4ccc5ccccc5c4)cc23)CC1.Cl` gave an Inhibition of 99%. With `COC(=O)c1cccc(CNCc2cccc(-c3ccc(-c4nc5cccc(C)c5[nH]4)s3)c2)c1.O=C(O)C(F)(F)F` the Inhibition was 65%. For `O=C(c1ccc(O)c(-c2cc(Cl)cc(Cl)c2)c1)N1CCCC1`, the Inhibition was 57%. Work on `Cc1cccc2nc(-c3cccc(-c4ccc(NC(=O)c5cnn6cccnc56)cc4)c3)[nH]c12` yielded an Inhibition of 73%. Compound `COc1ccc(-c2nc(NC(=O)Cc3cccc(OC)c3)sc2C)cc1` has an Inhibition of 77%. `CCC(C)CC(=O)Nc1ccc(OC)c(S(=O)(=O)N[C@@H]2CCN(C#N)C2)c1` (stereo not given in full) showed an Inhibition of 77%. For `Cc1cccc(Nc2c(-c3cc(Br)ccc3O)nc3ncccn23)c1`, the Inhibition was 98%. With `N=C(N)NC(=O)Nc1cc(Br)c(Cl)c(Br)c1` the Inhibition was 83%. `Br.c1cc(C2=NC3CCCCC3N2)ccc1OCCCCCOc1ccc(C2=NC3CCCCC3N2)cc1` (stereo not given) was tested, and the Inhibition was 23%. `COc1nc2c(N3CCN(CCNCc4ccc5c(n4)NC(=O)CO5)CC3)ccnc2cc1F.Cl` was tested, and the Inhibition was 9%. `Cc1cccc2nc(-c3cccc(-c4ccc(CNCc5cnn(-c6ccccc6)n5)cc4)c3)[nH]c12.O=C(O)C(F)(F)F` gave an Inhibition of 66%.
